For 5 compounds, composite z-score and z-score results are on record in PubChem BioAssay.

The source made the active and inactive calls.

Assay [1] can be described thus: small molecules captured by biotinylated probe aFSTL3 – biochemical, small-molecule microarray, fluorescence 635/667, stem cell growth factor project, primary screen (AID 1064).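 Further: measures binding of the biotinylated anti-FSTL3 antibody to printed compounds.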 To be noted: higher = more signal.
Assay [2] is described as follows: binders from COS7 lysate, DM2A8 probe, primary screen, torsin A project, cell lysate, small-molecule microarray, fluorescence 635/667 (AID 1065). To be noted: higher = more signal, COS7 lysate expressing mutant human TOR1A.
Assay [3] can be described thus: small molecules captured by biotinylated probe aFGF2 – biochemical, small-molecule microarray, fluorescence 635/667, stem cell growth factor project, primary screen (AID 1067).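 Further: measures binding of biotinylated aFGF2 protein to printed compounds on slides; z-score merges feature fluorescence and signal-to-noise across triplicate slides.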 To be noted: higher = more signal.
Assay [4] in a line: small molecules captured by biotinylated probe aFGF10 – biochemical, small-molecule microarray, fluorescence 635/667, stem cell growth factor project, primary screen (AID 1071).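 Further: score merges 667 nm spot intensity and signal to noise from triplicate slides.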 To be noted: higher = more signal.
Assay [5] addresses Neurogenic locus notch homolog protein 2 (Homo sapiens) (UniProt Q04721). As to the kind of experiment: small molecules binding Notch2 protein – biochemical, small-molecule microarray, 635 nm fluorescence, stem cell growth factors, primary screen (AID 1073). To be noted: higher = more signal.
The target in assay [6] is Pro-neuregulin-1, membrane-bound isoform (Homo sapiens) (UniProt Q02297). The experiment in a line: small molecules binding neuregulin-1 protein – biochemical, small-molecule microarray, fluorescence 635/667, psychiatric disease protein project, primary screen (AID 1075).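 Further: score combines 667 nm spot fluorescence with signal to noise.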 To be noted: NRG1 binding, 635 nm fluorescence, higher = more signal.
The subject of assay [7] is Neuregulin-1 EGF-like domain. As to the kind of experiment: small molecules binding NRG1 EGF domain – biochemical, small-molecule microarray, 635 nm fluorescence, primary screen (AID 1081).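 Further: binding of the protein to compounds printed on small-molecule microarray slides.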 To be noted: higher = more signal.
Assay [8] can be described thus: FRG1 expression reporter modulators in myotubes – cell-based, C2C12 myotubes, firefly/Renilla luciferase, luminescence, FRG1 inhibition for FSHD, primary screen (AID 1084). To be noted: FRG1 promoter luciferase, higher = more signal, called active from +8 up or from −8 down.
Assay [9] can be described thus: small molecules captured by biotinylated probe aFST – biochemical, small-molecule microarray, fluorescence 635/667, stem cell growth factor project, primary screen (AID 1086).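 Further: score merges 667 nm fluorescence with signal-to-noise of each printed compound spot.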 To be noted: higher = more signal.
Assay [10] in a line: binders of probe aHhip on microarray, primary screen, stem cell growth factor project, biochemical, small-molecule microarray, fluorescence 635/667 (AID 1087).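 Further: score merges spot fluorescence at 667nm with spot signal to noise ratio.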 To be noted: higher = more signal.
Assay [11] has as its system PRMT1 (protein arginine N-methyltransferase 1). The experiment in a line: small molecules binding arginine methyltransferase PRMT1 – biochemical, small-molecule microarray, 635 nm fluorescence, primary screen (AID 1088).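 Further: binding of Prmt1 protein to compounds spotted on small-molecule microarray slides.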 To be noted: higher = more signal.
Assay [12] in a line: growth effects on S. cerevisiae YJM789 – YJM789 clinical isolate, OD600, 24 h, basal, primary screen (AID 1089).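 Further: growth of clinical yeast isolate S. cerevisiae YJM 789 seeded 1000 cells per well; test concentration not given here.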 To be noted: higher = more signal, called active from +8 up or from −8 down.
Assay [13] in a line: S. pombe growth modifiers, basal conditions – strain 972, OD600, 24 h, no modulator, primary screen (AID 1090).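 Further: basal condition with compound alone and no growth modifier present; test concentration not given here.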 To be noted: S. pombe 972 growth, higher = more signal, called active from +8 up or from −8 down.
A short description of assay [14]: budding yeast growth modifiers under rapamycin – strain BY4716, OD600, 96 h, primary screen (AID 1091). Further: test concentration not given here. To be noted: S. cerevisiae BY4716 + rapamycin, higher = more signal, called active from +8 up or from −8 down.
In assay [15] the target is Torsin-1A-interacting protein 2 (Homo sapiens) (UniProt Q8NFQ8). As to the kind of experiment: small molecules binding lysate-expressed LULL1 – cell lysate, human LULL1 lysate, 635/667 nm fluorescence, primary screen (AID 1092).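 Further: score merges per-feature 667 nm fluorescence with signal-to-noise.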 To be noted: small-molecule microarray, hLULL1 lysate binding, 635 nm fluorescence; higher = more signal.
The nature of assay [16]: optical density change of DRC41 E. coli – strain DRC41, OD650, 24 h, E. coli filamentation project, primary screen (AID 1093).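 Further: MC1000 strain lacking acrAB efflux and sulA so SOS filamentation is blocked; test concentration not given here.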 To be noted: E. coli DRC41 growth, higher = more signal, called active from +8 up or from −8 down.
Assay [17] is described as follows: probe aLefty2 binding to arrayed compounds – biochemical, biotinylated probe, 635/667 nm fluorescence, primary screen (AID 1094).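 Further: score merges spot fluorescence near 667 nm with spot signal-to-noise ratio.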 To be noted: small-molecule microarray, higher = more signal.
The test system of assay [18] is Noggin (protein binding on small-molecule microarray). The experiment in a line: small molecules binding Noggin protein – biochemical, 635/667 nm fluorescence, primary screen (AID 1095).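 Further: score merges 667 nm feature fluorescence with signal to noise over triplicate slides.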 To be noted: 635 nm fluorescence, higher = more signal.
Assay [19] has as its target Neurogenic locus notch homolog protein 3 (Homo sapiens) (UniProt Q9UM47). The experiment in a line: small molecules binding NOTCH3 protein – biochemical, 635/667 nm fluorescence, primary screen (AID 1096). To be noted: small-molecule microarray, 635 nm fluorescence, higher = more signal.
The nature of assay [20]: probe aEGFR binding to arrayed compounds – biochemical, biotinylated probe, 635/667 nm fluorescence, primary screen (AID 1097).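 Further: probe is a biotinylated anti-EGFR antibody binding compounds printed on slides; score combines fluorescence near 667 nm and signal to noise of each spot.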 To be noted: small-molecule microarray, higher = more signal.

Chain of Pro-neuregulin-1, membrane-bound isoform (Homo sapiens) (Q02297 whole entry, looked up, the tested form may be a part, canonical isoform): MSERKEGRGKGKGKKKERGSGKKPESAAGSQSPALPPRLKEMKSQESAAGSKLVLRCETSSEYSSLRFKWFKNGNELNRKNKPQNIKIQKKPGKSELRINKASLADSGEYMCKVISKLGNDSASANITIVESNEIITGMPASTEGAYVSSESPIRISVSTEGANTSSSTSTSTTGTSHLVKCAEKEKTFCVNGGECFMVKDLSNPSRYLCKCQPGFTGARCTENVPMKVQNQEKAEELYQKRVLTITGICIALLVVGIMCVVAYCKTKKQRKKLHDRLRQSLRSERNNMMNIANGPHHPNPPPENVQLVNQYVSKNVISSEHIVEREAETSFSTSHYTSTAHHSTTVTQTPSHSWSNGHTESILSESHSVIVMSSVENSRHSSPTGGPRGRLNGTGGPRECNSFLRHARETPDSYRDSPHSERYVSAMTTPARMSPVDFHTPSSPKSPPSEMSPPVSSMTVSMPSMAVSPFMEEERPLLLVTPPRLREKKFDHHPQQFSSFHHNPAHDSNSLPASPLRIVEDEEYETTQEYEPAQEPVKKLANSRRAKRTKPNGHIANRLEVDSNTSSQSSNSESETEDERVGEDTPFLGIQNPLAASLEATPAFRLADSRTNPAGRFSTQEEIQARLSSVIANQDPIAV
Chain of Neurogenic locus notch homolog protein 3 (Homo sapiens) (Q9UM47 whole entry, looked up): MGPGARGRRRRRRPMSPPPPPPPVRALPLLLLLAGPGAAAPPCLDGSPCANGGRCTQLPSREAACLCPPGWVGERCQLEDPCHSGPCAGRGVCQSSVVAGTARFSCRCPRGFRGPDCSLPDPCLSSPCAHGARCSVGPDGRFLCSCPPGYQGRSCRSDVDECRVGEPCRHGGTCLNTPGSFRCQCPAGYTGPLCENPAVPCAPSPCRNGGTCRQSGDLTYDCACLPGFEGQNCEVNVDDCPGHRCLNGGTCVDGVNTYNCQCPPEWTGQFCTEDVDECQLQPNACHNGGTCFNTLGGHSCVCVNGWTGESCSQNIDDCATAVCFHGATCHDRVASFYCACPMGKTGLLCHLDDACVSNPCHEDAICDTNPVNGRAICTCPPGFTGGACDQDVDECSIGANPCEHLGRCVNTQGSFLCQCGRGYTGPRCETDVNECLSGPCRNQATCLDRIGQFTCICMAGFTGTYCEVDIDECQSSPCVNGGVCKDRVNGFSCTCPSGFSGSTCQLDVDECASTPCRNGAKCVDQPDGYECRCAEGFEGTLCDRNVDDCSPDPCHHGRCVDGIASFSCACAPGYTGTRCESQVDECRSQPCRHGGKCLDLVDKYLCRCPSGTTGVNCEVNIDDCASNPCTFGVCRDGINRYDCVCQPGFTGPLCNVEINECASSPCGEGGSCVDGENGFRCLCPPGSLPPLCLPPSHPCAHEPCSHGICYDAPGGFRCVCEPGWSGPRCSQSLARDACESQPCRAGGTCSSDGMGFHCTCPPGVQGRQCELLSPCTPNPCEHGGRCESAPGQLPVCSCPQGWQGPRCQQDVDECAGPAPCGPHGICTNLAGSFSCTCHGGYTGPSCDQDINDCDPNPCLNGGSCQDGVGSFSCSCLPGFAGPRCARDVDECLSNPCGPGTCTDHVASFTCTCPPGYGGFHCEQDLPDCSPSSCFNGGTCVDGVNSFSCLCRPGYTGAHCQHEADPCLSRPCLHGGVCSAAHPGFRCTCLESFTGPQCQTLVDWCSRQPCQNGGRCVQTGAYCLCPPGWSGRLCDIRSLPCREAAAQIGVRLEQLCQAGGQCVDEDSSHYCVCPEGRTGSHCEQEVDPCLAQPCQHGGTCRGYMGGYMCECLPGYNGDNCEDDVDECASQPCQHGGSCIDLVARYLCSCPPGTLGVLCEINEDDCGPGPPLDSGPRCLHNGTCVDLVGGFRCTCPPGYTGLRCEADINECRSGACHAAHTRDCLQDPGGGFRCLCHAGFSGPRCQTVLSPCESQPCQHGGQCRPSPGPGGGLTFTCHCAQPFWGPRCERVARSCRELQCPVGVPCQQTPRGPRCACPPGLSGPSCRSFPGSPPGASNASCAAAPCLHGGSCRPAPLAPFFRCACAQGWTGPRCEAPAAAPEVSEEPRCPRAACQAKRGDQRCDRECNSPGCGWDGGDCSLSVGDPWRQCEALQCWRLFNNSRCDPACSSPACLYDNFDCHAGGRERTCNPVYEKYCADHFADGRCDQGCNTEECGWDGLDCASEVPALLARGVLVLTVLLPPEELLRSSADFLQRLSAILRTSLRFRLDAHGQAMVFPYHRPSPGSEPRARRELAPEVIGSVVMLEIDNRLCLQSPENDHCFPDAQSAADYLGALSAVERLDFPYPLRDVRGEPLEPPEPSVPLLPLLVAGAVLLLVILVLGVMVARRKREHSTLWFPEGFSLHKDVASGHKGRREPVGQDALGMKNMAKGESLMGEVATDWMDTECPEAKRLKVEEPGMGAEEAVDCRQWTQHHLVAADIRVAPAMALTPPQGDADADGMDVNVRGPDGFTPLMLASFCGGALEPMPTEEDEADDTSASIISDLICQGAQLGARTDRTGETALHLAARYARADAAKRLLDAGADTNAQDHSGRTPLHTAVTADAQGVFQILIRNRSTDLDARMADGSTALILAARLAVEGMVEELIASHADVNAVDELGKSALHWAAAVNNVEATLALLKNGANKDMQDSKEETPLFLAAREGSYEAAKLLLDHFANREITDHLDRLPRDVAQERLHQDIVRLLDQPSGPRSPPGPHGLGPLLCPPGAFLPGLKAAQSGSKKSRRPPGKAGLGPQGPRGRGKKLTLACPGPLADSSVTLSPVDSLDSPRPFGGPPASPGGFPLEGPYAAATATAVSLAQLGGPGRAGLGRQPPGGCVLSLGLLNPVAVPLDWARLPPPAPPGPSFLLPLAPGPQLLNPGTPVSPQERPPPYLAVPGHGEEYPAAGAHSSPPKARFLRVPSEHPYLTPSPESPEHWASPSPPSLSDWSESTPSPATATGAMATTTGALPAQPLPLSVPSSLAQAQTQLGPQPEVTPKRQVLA
Chain of Torsin-1A-interacting protein 2 (Homo sapiens) (Q8NFQ8 whole entry, looked up): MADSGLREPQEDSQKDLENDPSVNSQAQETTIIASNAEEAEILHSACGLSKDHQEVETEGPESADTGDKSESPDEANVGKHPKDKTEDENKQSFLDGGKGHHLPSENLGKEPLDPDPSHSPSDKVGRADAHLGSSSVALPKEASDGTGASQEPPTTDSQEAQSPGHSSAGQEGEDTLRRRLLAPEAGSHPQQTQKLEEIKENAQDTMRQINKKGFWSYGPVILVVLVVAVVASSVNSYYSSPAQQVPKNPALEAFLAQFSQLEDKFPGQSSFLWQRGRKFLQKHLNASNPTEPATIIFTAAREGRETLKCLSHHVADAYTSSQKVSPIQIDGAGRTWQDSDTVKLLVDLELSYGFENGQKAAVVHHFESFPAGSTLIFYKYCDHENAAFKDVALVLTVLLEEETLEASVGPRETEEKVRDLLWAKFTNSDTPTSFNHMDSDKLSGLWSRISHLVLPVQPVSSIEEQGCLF

As to `CCOC(=O)C1=CC[C@@H](c2ccccc2)N(S(=O)(=O)c2ccc(C)cc2)[C@H]1c1ccccc1I`, the composite z-score is -0.312 in assay [1]; 0.215 in [2]; 0.162 in assay [3]; 0.571 in [4]; 1.48 in assay [5]; 1.05 in assay [6]. Moreover, the composite z-score in assay [7] turned out to be 1.12; in [9] it was 1.92; in [10], 0.0662; in [11] it was 0.98; in assay [15], 2.63; in assay [17], 0.52. The composite z-score came out at 0.22 in assay [18], 1.06 in assay [19] and 0.0321 in assay [20]. In addition, the z-score is -2.08 (inactive) in assay [8]; -0.323 (inactive) in [12]; 0.666 (inactive) in assay [13]; 0.607 (inactive) in assay [14]; -0.162 (inactive) in assay [16].

For `O=C(NCC(O)CO)C1N=C(c2ccc(OCCCO)cc2)N(c2ccccc2)O1` (stereo not given), the composite z-score was -0.279 in assay [1]; 0.657 in assay [2]; 0.0073 in assay [3]; 0.643 in assay [4]; 0.575 in assay [5]; -0.168 in [6]. Moreover, the composite z-score in assay [7] is 0.462; in [9], -0.282; in assay [10] it was 0.136; in assay [11], 1.55; in [15] it was 1.8; in assay [17], -0.196. The composite z-score in assay [18] is 1.19; in assay [19], 0.882; in [20], -0.0531. Further, the z-score in assay [8] is 3.24 (inactive); in [12], -0.375 (inactive); in [13] it was -0.243 (inactive); in assay [14], 0.13 (inactive); in assay [16], 0.153 (inactive).

`C=CCC(OC(C)=O)[C@@H]1[C@@H](N(Cc2ccc(-c3cccc(C(F)(F)F)c3)o2)C(=O)c2ccc(-c3ccccc3)cc2)c2cc(OCCCO)ccc2N1C(=O)c1ccc2ccccc2c1` (stereo not given in full): the composite z-score in [1] was -0.071; in assay [2] it was -0.651; in assay [3], -0.105; in [4], -0.117; in [5], 0.311; in assay [6] it was -0.0973. Also, the composite z-score in assay [7] was -0.373; in assay [9], 0.543; in [10], -0.0618; in assay [11], -1.39; in assay [15] it was 0.254; in assay [17], -0.0485. The composite z-score in assay [18] is 0.28; in assay [19], 0.461; in assay [20] it was -0.0828. Moreover, the z-score in [8] is -0.274 (inactive); in assay [12] it was 0.729 (inactive); in [13], 1.16 (inactive); in assay [14], 0.136 (inactive); in assay [16], -0.28 (inactive).

For the compound `CCCCC(O)C1C=CC2C(=O)N(c3ccccc3)C(=O)C2N1Nc1ccc(C#N)cc1` (stereo not given), the composite z-score is 0.805 in assay [1]; -0.472 in [2]; -0.074 in assay [3]; 0.226 in assay [4]; 1.27 in assay [5]; 1.9 in assay [6]. Besides, the composite z-score in assay [7] was 1.41; in [9] it was 0.941; in [10], -0.112; in assay [11], 0.771; in assay [15], 3.14; in assay [17], 0.444. The composite z-score in assay [18] was -0.358; in assay [19], 0.473; in assay [20] it was 0.247. Moreover, the z-score is 0.662 (inactive) in assay [8]; 0.243 (inactive) in [12]; 0.634 (inactive) in assay [13]; 1.64 (inactive) in [14]; -1.11 (inactive) in [16].

Take `CC(C)=CCCC(C)=CC(O)C1C=CC2C(=O)NC(=O)C2N1Nc1ccc(Cl)cc1Cl` (stereo not given): the composite z-score was determined as 0.235 in assay [1]; 0.401 in assay [2]; 0.234 in [3]; 0.214 in assay [4]; 0.933 in assay [5]; 1.86 in [6]. The composite z-score in assay [7] stood at 0.915; in assay [9], 0.901; in [10], 0.0373; in assay [11], 0.258; in [15], 2.31; in [17] it was 0.17. Also, the composite z-score in [18] is -0.218; in assay [19], 0.845; in assay [20], -0.0904. Moreover, the z-score was 1.89 (inactive) in assay [8]; -0.835 (inactive) in [12]; -4.51 (inactive) in assay [13]; 0.279 (inactive) in assay [14]; -2.06 (inactive) in assay [16].
